The supplement of paper PMC7595190

System: MV4-11
Assay: CellTox Green cytotoxicity fluorescence relative to DMSO vehicle (fold of vehicle RFU); higher = more cell death (loss of membrane integrity), active = 2 or more
Method: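 Paediatric AML cell lines (MV4-11, CMK, Kasumi-1; 4x10^4 cells/well, 96-well) treated with single compounds from the Selleckchem apoptosis library at 0.01, 0.1 and 1 µM. Cytotoxicity was read with CellTox Green (RFU, Ex 485/Em 520) at 24, 48 and 72 h and normalised to the 0.1% DMSO vehicle. Normalised RFU >= 2 was taken as a successful, cell-killing treatment.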

Measured: CellTox Green cytotoxicity fluorescence

COc1cc(C)[nH]c(=O)c1CNC(=O)c1c(C)n([C@H](C)C2CCOCC2)c2ccccc12
inactive: 0.01 µM, 24 h 0.942 | 0.01 µM, 48 h 0.94 | 0.01 µM, 72 h 0.941 | 0.1 µM, 24 h 0.942 | 0.1 µM, 48 h 0.951 | 0.1 µM, 72 h 0.957 | 1 µM, 24 h 0.942 | 1 µM, 48 h 0.936 | 1 µM, 72 h 0.948
